Compound activity from PubChem.
Only some compounds are listed: those with a hit (about 8.1% of all), similar ones and a draw of the others.
PD-1 reversal – activators reversing PD-1 mediated T-cell inhibition, primary screen, luminescence, primary human CD4 T cells, PD-L1 beads; CellTiter-Glo 96 h; activation, % (test concentration not listed); 29,000 tested, under 10 active; AID 2316, 2010; call rule not given here
NOMO-1 viab – NOMO-1 AML cell viability reduction, primary screen, STK33 inhibitor project, CellTiter-Glo luminescence. NOMO-1 AML viability, 72 h. inhibition, % (test concentration not listed). 37,000 tested, 7.5% active. AID 2330, 2010; in the data active = inhibition above about 80%; inconclusive = no clear call, values can overlap the other calls
Shh pathway inh – Hedgehog pathway signaling inhibitors, primary screen, luminescence, Shh-LIGHT2 cells, Gli-luciferase. Shh-LIGHT2 Gli-luciferase reporter, 30 h. inhibition, % (no concentration beside the values). AID 2313, 2010. 22,000 tested, 2.1% active;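 active = mean inhibition across valid replicates above about 65%, limit read from the data; inconclusive = mean under the limit, yet half or more replicates past it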;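 also: pathway switched on by Shh-conditioned medium diluted 1 in 25 in low serum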
MITF inhib – inhibitors of MITF, primary screen, MITF inhibitor project, cell-based, luminescence; 37,000 tested, 0.28% active; AID 2240, 2010; TRPM1 promoter luciferase, 24 h; inhibition, % (test concentration not listed); in the data active = inhibition above about 85%; inconclusive = no clear call, values can overlap the other calls; inactive = below about 68%;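 also: human melanocyte line stably carrying TRPM1 promoter luciferase reporter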
Each line names hits and unclear results; the compound was inactive in the other large screens; ! = a repeat was not active.

C[C@@H]1CCCCO[C@@H](CN(C)Cc2ccc(C(F)(F)F)cc2)[C@@H](C)CN([C@H](C)CO)C(=O)c2cc(NS(=O)(=O)c3ccc(F)cc3)ccc2O1	NOMO-1 viab 110
Oc1c(C(Nc2ccccn2)c2ccccn2)cc(Cl)c2cccnc12 (stereo unspecified)	NOMO-1 viab 112 (no result: PD-1 reversal, Shh pathway inh)
C[C@@H]1CN([C@@H](C)CO)C(=O)c2cc(NC(=O)Nc3ccc(C(F)(F)F)cc3)ccc2O[C@@H]1CN(C)S(=O)(=O)c1ccccc1	NOMO-1 viab 90, Shh pathway inh inconclusive
C[C@@H]1CN([C@H](C)CO)C(=O)Cc2cc(NC(=O)Nc3cccc4ccccc34)ccc2O[C@H]1CN(C)Cc1ccc(C(=O)O)cc1	none
COc1ccc(S(=O)(=O)Nc2cccc3c2O[C@@H](CN(C)CC2CCCCC2)[C@H](C)CN([C@@H](C)CO)C3=O)cc1	none
O=C1c2ccccc2C(=O)N1CCc1nc2ccccc2c(=O)n1Cc1ccco1	none (no result: PD-1 reversal, Shh pathway inh)
Cc1ccc2oc(C(=O)Nc3sc4c(c3C(=O)NC3CCS(=O)(=O)C3)CCC4)c(C)c2c1 (stereo unspecified)	NOMO-1 viab 106 (no result: Shh pathway inh)
CC(C)(C)c1cc(/C=C(\C#N)C(N)=S)cc(C(C)(C)C)c1O	NOMO-1 viab 118, Shh pathway inh 106, MITF inhib 91 (no result: PD-1 reversal)
COC(=O)CNS(=O)(=O)c1ccccc1[N+](=O)[O-]	NOMO-1 viab 112 (no result: PD-1 reversal, Shh pathway inh)
CNC[C@@H]1Oc2ccc(NC(=O)CCC(F)(F)F)cc2C(=O)N([C@H](C)CO)C[C@@H]1C	none (no result: Shh pathway inh)
C[C@@H]1CN([C@H](C)CO)C(=O)c2cc(NC(=O)Nc3ccc(F)cc3)ccc2O[C@H]1CN(C)Cc1ccc(-c2ccccc2)cc1	NOMO-1 viab 126.1 (no result: Shh pathway inh)
COC(=O)c1cc(NC(=S)NCc2cccnc2)cc(C(=O)OC)c1	NOMO-1 viab 106 (no result: Shh pathway inh)
COc1cc2ncnc(Nc3cccc(Cl)c3)c2cc1OC	NOMO-1 viab 89.5!
C[C@H]1CN([C@@H](C)CO)C(=O)c2cccc(N(C)C)c2O[C@H]1CN(C)Cc1ccc(C(F)(F)F)cc1	none
COc1ccc2c(C)nc(Nc3nc(C)cc(=O)[nH]3)nc2c1	NOMO-1 viab 116.9 (no result: Shh pathway inh)
CC1(C)CC(=O)c2c([nH]c(-c3ccccc3)c2-c2ccccc2)C1	NOMO-1 viab 92.0
C[C@@H]1CN([C@@H](C)CO)C(=O)Cc2cc(NS(C)(=O)=O)ccc2O[C@@H]1CN(C)S(C)(=O)=O	none
C[C@@H]1CN([C@H](C)CO)C(=O)c2cc(NC(=O)Nc3ccc(C(F)(F)F)cc3)ccc2O[C@@H]1CN(C)S(=O)(=O)c1ccccc1	none
CCOc1ccc(C2(C)CC(C)(C)Nc3ccccc32)cc1 (stereo unspecified)	NOMO-1 viab 113.6
C[C@@H]1CN([C@H](C)CO)C(=O)Cc2cc(NC(=O)Nc3cccc4ccccc34)ccc2O[C@H]1CN(C)Cc1ccc(C(F)(F)F)cc1	NOMO-1 viab 105.4 (no result: PD-1 reversal)
C[C@H](CO)N1C[C@H](C)[C@H](CN(C)Cc2ccc(-c3ccccc3)cc2)Oc2ccc(NS(=O)(=O)c3cccs3)cc2CC1=O	none
CC1OC(OCC2OC(O[C@H]3CC[C@@]4(C)C(CC[C@@]5(C)C6=C(CCC45)C4CC(C)(C)CC[C@]4(C(=O)OC4OC(CO)C(O)C(O)C4O)CC6)C3(C)C)C(O)C(O)C2O)C(O)C(O)C1O (stereo partly specified)	none (no result: PD-1 reversal, NOMO-1 viab, MITF inhib)
O=C(O)c1ccccc1NS(=O)(=O)c1cccc(C(=O)N2CCCc3ccccc32)c1	none (no result: PD-1 reversal, Shh pathway inh)
CCC(=O)OC1(C(=O)CCl)[C@@H](C)C[C@H]2[C@@H]3CCC4=CC(=O)C=C[C@]4(C)[C@@]3(F)[C@@H](O)C[C@@]21C (stereo partly specified)	none (no result: PD-1 reversal)
CC(C)NC(=O)N(C)C[C@@H]1OCCCC[C@@H](C)Oc2ccc(NC(=O)Nc3ccc(F)cc3)cc2C(=O)N([C@H](C)CO)C[C@@H]1C	none
COc1ccc2c(c1)O[C@H]1c3ccc(O)cc3OC[C@@H]21	none
N#Cc1c(F)cccc1NCCc1ccccn1	none
CC(C)NC(=O)Nc1cccc2c1O[C@H](CN(C)S(=O)(=O)c1ccc(Cl)cc1)[C@@H](C)CN([C@H](C)CO)C2=O	none
Cc1ccc2c(CC(=O)NCc3ccco3)coc2c1C	NOMO-1 viab 115 (no result: Shh pathway inh)
CC(C)(C)C1CCc2c(sc3nc(-c4cccs4)oc(=O)c23)C1 (stereo unspecified)	NOMO-1 viab 108
C[C@@H]1CN([C@H](C)CO)C(=O)Cc2cc(NC(=O)NC3CCCCC3)ccc2O[C@@H]1CN(C)S(=O)(=O)c1cn(C)cn1	none
Cc1ccc2c(CC(=O)Nc3cccc([N+](=O)[O-])c3)coc2c1C	none (no result: Shh pathway inh)
C[C@H]1CN([C@@H](C)CO)C(=O)Cc2cc(NC(=O)Cc3ccccc3)ccc2O[C@@H]1CN(C)S(=O)(=O)c1cn(C)cn1	none (no result: PD-1 reversal)
O=C(CSc1nc2ccc([N+](=O)[O-])cc2[nH]1)Nc1cc(C(F)(F)F)cc(C(F)(F)F)c1	NOMO-1 viab 129.8, MITF inhib 86.7 (no result: Shh pathway inh)
C[C@@H]1CCCCO[C@@H](CN(C)Cc2ccc(C(F)(F)F)cc2)[C@@H](C)CN([C@H](C)CO)C(=O)c2cc(NS(=O)(=O)c3ccccc3)ccc2O1	NOMO-1 viab inconclusive (no result: Shh pathway inh)
COc1cc(CCC(O)CC(=O)CCc2ccccc2)ccc1O (stereo unspecified)	none (no result: PD-1 reversal, NOMO-1 viab, MITF inhib)
COC(=O)C(Cc1c[nH]c2ccccc12)NS(=O)(=O)c1ccc(CNC(=O)c2ccccc2)s1 (stereo unspecified)	NOMO-1 viab 115.2
Cc1ccc(S(=O)(=O)Nc2ccc3c(c2)C(=O)N([C@H](C)CO)C[C@H](C)[C@H](CN(C)Cc2ccc(C(F)(F)F)cc2)O3)cc1	NOMO-1 viab 93
CC1(C)NCCC12C(=O)N(Cc1ccccc1)c1ccccc12 (stereo unspecified)	NOMO-1 viab 120.4
Cc1ccc(Cl)cc1N(CC(=O)Nc1cccc([N+](=O)[O-])c1C)S(C)(=O)=O	none (no result: Shh pathway inh)
Cc1cc(=O)[nH]c(Nc2nc(C)c3cccc(C)c3n2)n1	NOMO-1 viab 130.2 (no result: Shh pathway inh)
CNC[C@H]1Oc2ccc(NC(=O)Nc3cccc4ccccc34)cc2C(=O)N([C@@H](C)CO)C[C@@H]1C	none (no result: Shh pathway inh)
C[C@H](CO)N1C[C@H](C)[C@H](CN(C)Cc2ccc(Oc3ccccc3)cc2)Oc2ccc(NC(=O)Nc3ccc(F)cc3)cc2C1=O	none
C[C@@H]1CN([C@H](C)CO)C(=O)c2cccc(NC(=O)Nc3ccc(C(F)(F)F)cc3)c2O[C@H]1CN(C)Cc1ccc(Cl)c(Cl)c1	NOMO-1 viab 104
C[C@H]1CN([C@@H](C)CO)C(=O)c2cccc(NS(=O)(=O)c3ccc(F)cc3)c2O[C@H]1CN(C)C(=O)NC1CCCCC1	none
CC1(C)CC[C@]2(C(=O)O)CC[C@]3(C)C(=CCC4[C@@]5(C)CC[C@H](O[C@@H]6OC[C@H](O)[C@H](O)[C@H]6O)[C@@](C)(CO)C5CC[C@]43C)C2C1 (stereo partly specified)	NOMO-1 viab 119.9, Shh pathway inh 79.3
C[C@@H]1CN([C@@H](C)CO)C(=O)c2cc(NC(=O)Nc3ccc(F)cc3)ccc2O[C@@H]1CN(C)Cc1ccc(-c2ccccc2)cc1	NOMO-1 viab 115.4
O=C1OCc2cc3cccc(O[C@@H]4O[C@H](CO)[C@@H](O)[C@H](O)[C@H]4O)c3c(O)c21	none
